Test results reported in PubChem BioAssay (NCATS).
Inconclusive results are not listed. A call without a number means that no potency is given here. Activity calls are given as the source filed them. Calls come from the whole dose curve; as a rule, active = well fitted inhibition curve with a large enough effect; inconclusive = small, poorly fitted or top-dose-only effect; inactive = no such curve, though single readings can be large or run the other way.

Tested on: Zika virus NS2B-NS3 protease (unlinked complex)
Experiment: Primary screen GU Rhodamine qHTS for Zika virus inhibitors: Unlinked NS2B-NS3 protease assay (AID 1347159); note: nearly all actives have a fitted effect of over 60% in size
Conditions: Recombinant ZIKV NS2B-NS3 protease, Rhodamine110 substrate fluorescence; series mostly up to 107 µM
Summary of the method: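 Noncovalent NS2B hydrophilic domain/NS3 protease complex (25 nM final) in 10 mM Tris-HCl pH 8.0, 0.01% Tween 20, preincubated 15 min with compounds (up to 114 microM), then 1.5 microM Rhodamine110 substrate. Fluorescence change over 15 min fitted to 4-parameter Hill.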
Potency is the fitted concentration of half-maximal effect.

Compound	Potency
COc1ccccc1S(=O)(=O)Nc1ccc2c(c1)CN(C)C(=O)N2	inactive
CC(=O)O[C@@H]1[C@@H](O)[C@H](O[C@@H]2[C@@H](O)[C@@H](O)[C@H](O[C@H]3[C@H](O[C@H]4[C@H](O[C@H]5CC[C@@]6(C)C(CC[C@]7(C)C6CC=C6[C@@H]8CC(C)(C)CC[C@]8(C(=O)O)CC[C@]67C)[C@]5(C)CO)O[C@H](CO)[C@@H](O)[C@@H]4O)OC[C@@H](O)[C@@H]3O)O[C@H]2C)OC[C@H]1O (some centres undefined)	inactive
Cc1nc(NC(=O)N2CCCC2C(N)=O)sc1-c1ccnc(C(C)(C)C(F)(F)F)c1 (centres undefined)	inactive
Nc1c(S(=O)(=O)c2ccccc2)c2nc3ccccc3nc2n1-c1ccc(F)cc1	inactive
CN1CCc2cc3c(cc2C(=O)Cc2cc4c(cc2C1)OCO4)OCO3	inactive
Cn1sc(=O)n(Cc2ccccc2)c1=O	inactive
CC1(CO)CC2C(O)C3=C(CC(C)(O)C2C1)C(=O)OC3 (centres undefined)	inactive
C[C@@H]1CC[C@]2(C(=O)O)CC[C@]3(C)C(=CCC4[C@@]5(C)CC[C@H](O)[C@](C)(C(=O)O)C5CC[C@]43C)C2[C@]1(C)O (some centres undefined)	inactive
O=c1[nH]c([C@@H]2CCCN2)nc2c1oc1ccc(Cl)cc12	inactive
COc1ccc2nc(-c3cc(OC)c(OC)c(OC)c3)cc(C(=O)NCC(=O)Nc3ccc(C(C)=O)cc3)c2c1	inactive
CCCCCCCCC(=O)N[C@H](CN1CCCC1)[C@H](O)c1ccc2c(c1)OCCO2	inactive
COC(=O)c1ccc(N2CCN(C)CC2)c(NC(=O)c2cccc(OC)c2)c1	inactive
COc1cc(N2CCOCC2)ccc1NC(=O)c1csc(-c2cccnc2)n1	inactive
C=C1CC[C@@H]2[C@](C)(CO)[C@H](O)CC[C@@]2(C)[C@@H]1C/C=C1/C(=O)OCC1OC(=O)/C(=C/CO)C(O)C[C@@H]1C(=C)CC[C@@H]2[C@](C)(CO)[C@H](O)CC[C@]21C (some centres undefined)	inactive
O=C(NNc1nc2cc(F)ccc2n2cccc12)c1cnccn1	inactive
C=C1/C(=C/C=C2\CCC[C@]3(C)[C@@H]([C@H](C)CC[C@@H](O)C(C)(C)O)CC[C@@H]23)C[C@@H](O)C[C@@H]1O	inactive
COc1cc2c(cc1-c1c(C)noc1C)ncc1[nH]c(=O)n(C(C)c3ccccn3)c12 (centres undefined)	inactive

Compound	Potency
CNC(=O)COC(=O)N1CCC(CCc2ccc(Cl)cc2)CC1	inactive
COc1ccc(CCc2nc3c(C)c(-c4c(C)noc4C)c(C)cc3n2CCN2CCOCC2)cc1	inactive
C=C(C)C1CC(O)C(C)C12CC(O)C1(C)OC1C2O (centres undefined)	inactive
CC[C@@H]1C[C@]1(NC(=O)[C@@H]1C[C@@H]2CN1C(=O)[C@H](C(C)(C)C)NC(=O)OCC(C)(C)CCCCc1cccc3c1CN(C3)C(=O)O2)C(=O)NS(=O)(=O)C1CC1	28.2 µM (active)
COc1ccc2[nH]c(=O)c3c(c2c1)OC(C)(C)C=C3	inactive
COc1cc(-c2cn(C3CCc4c(F)cccc4N(CC(F)(F)F)C3=O)nn2)ccc1-n1cnc(C)c1 (centres undefined)	inactive
CC1=CC2/C=C(\C)CCC(O)C/C=C/C(=O)OC23C(=O)NC(CC(C)C)C3C1C (centres undefined)	inactive
O=C(NCCCN1CCC2(CC1)OCc1ccccc12)[C@H]1CCCN1Cc1ccccc1	inactive
O=C(Nc1nc2cc(C(F)(F)F)cc(NC3CC3)n2n1)c1cccnc1	inactive
O=C(Nc1nnc(-c2ccc3c(c2)OCCO3)o1)C1CCCCC1	inactive
COC(=O)c1sccc1S(=O)(=O)Nc1ccc(Nc2ccccc2)cc1OC	inactive
NC(=O)c1cnc(N[C@@H]2CCCC[C@H]2N)nc1Nc1cccc(-n2nccn2)c1	inactive
COC1CC(O[C@H]2CC[C@]3(C)C4CC[C@@]5(C)C(=O)[C@]4(CC[C@@H]3C2)CC[C@@H]5C2=CC(=O)OC2)OC(C)C1OC1OC(COC2OC(CO)C(O)C(O)C2O)C(O)C(O)C1O (some centres undefined)	inactive
CN[C@@H]1[C@H](O[C@H]2[C@H](O[C@@H]3[C@@H](O)[C@H](O)[C@@H](N=C(N)N)[C@H](O)[C@H]3N=C(N)N)O[C@@H](C)[C@]2(O)CO)O[C@@H](CO)[C@H](O)[C@H]1O	inactive
OC1CCC(Nc2nc(-c3ccccc3)nc3[nH]ccc23)CC1 (centres undefined)	inactive
CC(=O)c1ccc2c(c1)[C@H](NC(=O)c1ccc(F)c(Cl)c1)[C@H](O)C(C)(C)O2	inactive
O=C(Nc1ccc(Cl)cc1)C1CCCN(C(=O)c2cccc(-c3ccco3)c2)C1 (centres undefined)	inactive
